Inconclusive results are not listed. The source made the active and inactive calls. Calls follow the shape of the dose curve; as a rule, active = well fitted curve in the direction sought with a large enough effect; inconclusive = small, poorly fitted or top-dose-only effect, or another doubt; inactive = no such curve, though single readings can be large; an effect the other way counts as inactive or inconclusive.
What was measured:
[1] = Quantitative High-Throughput drug screen in 47 multiple myeloma cell lines against the NCATS MIPE library collection: JIM3_ECACC cell viability assay (AID 1918963; also: nearly all actives have a fitted effect of over 35% in size)
In short: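 Inhibition of cell viability is measured here. Each line was plated at 500 cells per well, treated with MIPE 4.0 drugs, kept 48 hours at 37C, then assayed for ATP content by CellTiter-Glo luminescence.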

[2] = Quantitative High-Throughput drug screen in 47 multiple myeloma cell lines against the NCATS MIPE library collection: JIM1_ECACC cell viability assay (AID 1918964)
In short: (§1)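 Steps: seed 500 cells per well; pin-transfer MIPE 4.0 library; incubate 48 h at 37C, 5% CO2, humidified; add CellTiter-Glo, 5 min room temperature; read luminescence.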

[3] = Quantitative High-Throughput drug screen in 47 multiple myeloma cell lines against the NCATS MIPE library collection: INA6_PLB cell viability assay (AID 1918965; also: nearly all actives have a fitted effect of over 55% in size)
In short: (§2)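 qHTS of the MIPE 4.0 collection: 500 myeloma cells/well, 48 h drug exposure at 37C in 5% CO2, then CellTiter-Glo for 5 min at room temperature before luminescence reading.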

[4] = Quantitative High-Throughput drug screen in 47 multiple myeloma cell lines against the NCATS MIPE library collection: JJN3_DSMZ cell viability assay (AID 1918966; also: nearly all actives have a fitted effect of over 50% in size)
In short: as §1

[5] = Quantitative High-Throughput drug screen in 47 multiple myeloma cell lines against the NCATS MIPE library collection: H1112_PLB cell viability assay (AID 1918967; also: nearly all actives have a fitted effect of over 30% in size)
In short: as §1

[6] = Quantitative High-Throughput drug screen in 47 multiple myeloma cell lines against the NCATS MIPE library collection: Karpas25_ECACC cell viability assay (AID 1918968; also: nearly all actives have a fitted effect of over 35% in size)
In short: as §1

[7] = Quantitative High-Throughput drug screen in 47 multiple myeloma cell lines against the NCATS MIPE library collection: KMS27_JCRB cell viability assay (AID 1918970); also: nearly all actives have a fitted effect of over 30% in size
In short: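 KMS27_JCRB myeloma cells, 500 per well, exposed 48 h at 37 C, 5% CO2 to MIPE 4.0 compounds. Viability from ATP by CellTiter-Glo luminescence, normalized to DMSO (100%) and medium-only (0%) wells.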

[8] = Quantitative High-Throughput drug screen in 47 multiple myeloma cell lines against the NCATS MIPE library collection: KMS12BM_JCRB cell viability assay (AID 1918971); also: nearly all actives have a fitted effect of over 35% in size
In short: (§3)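 Myeloma cell lines, 500 cells per well, exposed to MIPE 4.0 library compounds for 48 h at 37C, 5% CO2. Viability from ATP by CellTiter-Glo luminescence; normalised to DMSO (100%) and media-only (0%) wells.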

[9] = Quantitative High-Throughput drug screen in 47 multiple myeloma cell lines against the NCATS MIPE library collection: KMS12PE_JCRB cell viability assay (AID 1918972); also: nearly all actives have a fitted effect of over 30% in size
In short: as §2

[10] = Quantitative High-Throughput drug screen in 47 multiple myeloma cell lines against the NCATS MIPE library collection: KMS21BM_JCRB cell viability assay (AID 1918974); settings: ATP luminescence, 48 h; viability: at 45.8 µM (top of the series) unless noted
In short: as §1

[11] = Quantitative High-Throughput drug screen in 47 multiple myeloma cell lines against the NCATS MIPE library collection: KMS26_JCRB cell viability assay (AID 1918975); also: nearly all actives have a fitted effect of over 45% in size
In short: as §3

[12] = Quantitative High-Throughput drug screen in 47 multiple myeloma cell lines against the NCATS MIPE library collection: MMM1_PLB cell viability assay (AID 1918976); also: nearly all actives have a fitted effect of over 35% in size
In short: (§4)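 Viability after 48 h drug exposure was measured as ATP-dependent luminescence. Cells, 500 per well, sat at 37 °C under 5% CO2; DMSO wells set 100%, media-only wells 0%.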

[13] = Quantitative High-Throughput drug screen in 47 multiple myeloma cell lines against the NCATS MIPE library collection: MOLP8_DSMZ cell viability assay (AID 1918977); also: nearly all actives have a fitted effect of over 45% in size
In short: as §4

[14] = Quantitative High-Throughput drug screen in 47 multiple myeloma cell lines against the NCATS MIPE library collection: NCIH929_DSMZ cell viability assay (AID 1918978); also: nearly all actives have a fitted effect of over 35% in size
In short: as §4

[15] = Quantitative High-Throughput drug screen in 47 multiple myeloma cell lines against the NCATS MIPE library collection: OCIMY1_PLB cell viability assay (AID 1918979); also: nearly all actives have a fitted effect of over 35% in size
In short: as §4

[16] = Quantitative High-Throughput drug screen in 47 multiple myeloma cell lines against the NCATS MIPE library collection: MM1S_ATCC cell viability assay (AID 1918980); also: nearly all actives have a fitted effect of over 45% in size
In short: as §4

[17] = Quantitative High-Throughput drug screen in 47 multiple myeloma cell lines against the NCATS MIPE library collection: MM1R_ATCC cell viability assay (AID 1918981); also: nearly all actives have a fitted effect of over 35% in size
In short: as §4

[18] = Quantitative High-Throughput drug screen in 47 multiple myeloma cell lines against the NCATS MIPE library collection: LP1_DSMZ cell viability assay (AID 1918982); also: nearly all actives have a fitted effect of over 35% in size
In short: as §4

[19] = Quantitative High-Throughput drug screen in 47 multiple myeloma cell lines against the NCATS MIPE library collection: KMS28PE_JCRB cell viability assay (AID 1918983); also: nearly all actives have a fitted effect of over 35% in size
In short: as §4

[20] = Quantitative High-Throughput drug screen in 47 multiple myeloma cell lines against the NCATS MIPE library collection: KMS20_JCRB cell viability assay (AID 1918973); also: nearly all actives have a fitted effect of over 45% in size
In short: as §1

Measured: Potency
Potency is read from the fitted curve at half-maximal effect.

CC1(C)OC2=C(C(=O)c3ccccc3C2=O)[C@H](NCc2ccccc2)[C@H]1O
active: [1] 2090 nM | [2] 2640 nM | [3] 2090 nM | [4] 3720 nM | [5] 2350 nM | [6] 590 nM | [7] 1180 nM | [8] 8330 nM | [9] 1480 nM | [10] 1050 nM | [11] 5260 nM | [12] 2090 nM | [13] 2960 nM | [14] 2350 nM | [15] 4180 nM | [16] 2090 nM | [17] 4180 nM | [18] 4690 nM | [19] 6620 nM

CC=C1NC(=O)[C@H]2CSSCCC=C[C@H](CC(=O)N[C@H](C(C)C)C(=O)N2)OC(=O)[C@H](C(C)C)NC1=O
active: [1] 46.9 nM | [2] 9.3 nM | [3] 13.2 nM | [4] 41.8 nM | [5] 37.2 nM | [6] 14.8 nM | [7] 1 nM | [8] 10.5 nM | [20] 20.9 nM | [12] 935 nM | [13] 13.2 nM | [14] 52.6 nM | [16] 33.2 nM | [17] 16.6 nM | [18] 11.8 nM | [19] 20.9 nM

Cc1cc(Nc2cc(N3CCN(C)CC3)nc(Sc3ccc(NC(=O)C4CC4)cc3)n2)n[nH]1
active: [1] 5260 nM | [2] 6620 nM | [3] 16600 nM | [4] 16600 nM | [6] 18700 nM | [7] 11.8 nM | [9] 166 nM | [20] 4690 nM | [11] 14800 nM | [12] 10500 nM | [13] 5900 nM | [14] 5900 nM | [16] 13200 nM | [17] 16600 nM | [19] 11800 nM

CC1COC2(CCN(c3nc(=O)c4cc(C(F)(F)F)cc([N+](=O)[O-])c4s3)CC2)O1 (configuration not stated)
inactive: [1] | [2] | [3] | [4] | [5] | [6] | [8] | [13] | [14] | [15] | [16] | [17] | [18] | [19]

COc1ccc2c(c1)CC[C@@H](CN(C)CC(=O)O)[C@H]2c1ccccc1
active: [1] 1660 nM | [2] 372 nM | [3] 2960 nM | [4] 10500 nM | [8] 2090 nM | [9] 1050 nM | [10] 5260 nM | [11] 1870 nM | [12] 14800 nM | [14] 5260 nM | [16] 9350 nM | [17] 3720 nM | [19] 4180 nM

Cn1c(=O)n(-c2ccc(C(C)(C)C#N)cc2)c2c3cc(-c4cnc5ccccc5c4)ccc3ncc21
active: [1] 132 nM | [2] 20.9 nM | [3] 16.6 nM | [4] 148 nM | [6] 10.5 nM | [8] 13.2 nM | [9] 52.6 nM | [20] 372 nM | [11] 209 nM | [12] 209 nM | [13] 16.6 nM | [16] 296 nM | [17] 118 nM | [19] 52.6 nM

CNc1nccc(-c2cccnc2Oc2cc(C(=O)Nc3cccc(C(F)(F)F)c3)ccc2C)n1
active: [1] 18700 nM | [2] 8330 nM | [3] 4180 nM | [4] 18700 nM | [5] 14800 nM | [6] 8330 nM | [7] 7430 nM | [20] 9350 nM | [12] 18700 nM | [14] 5260 nM | [16] 18700 nM | [17] 20900 nM | [18] 23500 nM | [19] 20900 nM

C=C1C(=CC=C2CCC[C@]3(C)[C@@H]([C@H](C)C=C[C@H](C)C(C)C)CC[C@@H]23)C[C@@H](O)C[C@@H]1O
active: [1] 7430 nM | [2] 526 nM | [3] 1480 nM | [4] 833 nM | [5] 2350 nM | [6] 935 nM | [7] 118 nM | [8] 1870 nM | [10] 52.6 nM | [12] 5900 nM | [13] 7430 nM | [14] 935 nM | [15] 18700 nM | [16] 83.3 nM | [17] 1660 nM | [19] 13200 nM

COc1cc2c(Oc3ccc(NC(=O)C4(C(=O)Nc5ccc(F)cc5)CC4)cc3F)ccnc2cc1OCCCN1CCOCC1
active: [1] 11800 nM | [2] 1660 nM | [3] 7430 nM | [4] 16600 nM | [5] 16600 nM | [6] 935 nM | [7] 9350 nM | [9] 3720 nM | [20] 1870 nM | [11] 16600 nM | [12] 18700 nM | [14] 2960 nM | [16] 16600 nM | [17] 4180 nM | [18] 16600 nM | [19] 4180 nM

From PubChem BioAssay (NCATS)
